Among all 420,000 compounds or so, about 64,000 (15%) were called active. Another 27% or so got no clear call; they are omitted. The call rests on the fitted dose curve; in most records, active means well fitted inhibition curve with a large enough effect; inconclusive means small, poorly fitted or top-dose-only effect; inactive means flat fitted curve, though single readings scatter. Only a sample is shown. Where a call stands in place of a potency, no number is given.
Test: qHTS for Inhibitors of human tyrosyl-DNA phosphodiesterase 1 (TDP1): qHTS in cells in absence of CPT; further: nearly all actives have a fitted effect of over 55% in size
Settings: DT40 Tdp1-/- hTDP1 cells, no CPT, ATP luminescence, 48 h; activity change, negative = growth inhibition: at 46.2 µM (top of the series)
Procedure, shortened: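 Growth of hTDP1-complemented DT40 Tdp1-knockout cells is measured by ATP luminescence after at least 48 hr compound exposure at 37 °C, with DMSO substituting for the 20 nM CPT used in the parallel screen.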
Potency means the concentration at half of the fitted maximal effect.

Structure (SMILES) | Potency
Cc1cccc(NC(=O)C2CC(=O)OC23CCCC3)c1 (stereo not drawn) | inactive
CC(C)C[C@H](NC(=O)Nc1cccc(C(F)(F)F)c1)C(=O)O | inactive
O=C(/C(=N\O)n1cncn1)c1ccc(Br)cc1Br | inactive
COc1ccc(-n2c(SCC(=O)OC(C)C)nnc2-c2ccccn2)cc1 | inactive
C/C(=N\c1nc2ccccc2n1C)c1cc(Cl)ccc1O | inactive
N#Cc1cc([N+](=O)[O-])ccc1NCC1CCCO1 (stereo not drawn) | inactive
CC(=O)c1ccc(S(=O)(=O)N2CCC(Oc3ccc(-n4cnnn4)cc3)CC2)cc1 | inactive
O=C(O)C(CCc1ccccn1)c1ccccc1 (stereo not drawn) | inactive
C=CCC(NCCCO)c1cccc(OC)c1OC (stereo not drawn) | inactive
CCn1c(Cc2cccs2)nnc1SCC(=O)c1ccc(C)cc1 | 14.1 µM (active)
COc1cccc(C(=O)NCCSc2ccc(Br)cc2)c1 | inactive
CC1O[C@H](OC2C(COC3OC(CO)C(O)[C@H](O)C3O)OC(OC3CC[C@]4(C)C(CC[C@@]5(C)[C@@H]4C=C[C@]46OC[C@@]7(CCC(C)(C)C[C@H]74)C(O)C[C@@]56C)C3(C)C)C(O)C2O)C(O)C(O)C1O (stereo partly drawn) | inactive
Cc1cccc([C@@H]2[C@@H]3C(=O)N(Cc4ccccc4)C(=O)[C@@H]3[C@]3(Cc4ccc(Cl)cc4)C(=O)N(c4cccc(Cl)c4)C(=O)N23)c1 | inactive
COc1ccc(S(=O)(=O)N2CCC(C(=O)N3CCOCC3)CC2)cc1OC | inactive
CSCCC1NC2(C(=O)Nc3ccc(Cl)cc32)[C@@H]2C(=O)N(C3CCCC3)C(=O)[C@H]12 (stereo partly drawn) | 20.6 µM (active)
O=C(Nc1nnc(COc2ccccc2)s1)Nc1ccccc1F | inactive
CC(C)CCn1c(CN(C)Cc2ccccc2)nc2c1c(=O)n(C)c(=O)n2C | 6.51 µM (active)
C=CCn1c(CNS(=O)(=O)c2ccc(Br)cc2)nnc1SC | inactive
NC(=O)CSC1=Nc2ccccc2C2=NC(CCC(=O)NCc3ccc(F)cc3)C(=O)N12 (stereo not drawn) | inactive
CCCC(=O)Nc1nc2ccc(NC(=O)c3cccnc3)cc2s1 | 9.2 µM (active)
CC(=O)N1C(=O)C2(Nc3ccccc3N2)c2ccccc21 | inactive
Cc1ccc(S(=O)(=O)N2CCC(Oc3ccc(-n4cnnn4)cc3)CC2)cc1 | inactive
O=C(COc1ccc([N+](=O)[O-])cc1Cl)Nc1ccc2[nH]c(=O)[nH]c2c1 | inactive
O=C(Cc1ncc(C(F)(F)F)cc1Cl)Nc1cccc(Br)c1 | inactive
NC(=O)COc1ccc(/C=N/NC(=O)C2CCCN2S(=O)(=O)c2ccc(Cl)cc2)cc1 (stereo not drawn) | inactive
COc1ccc(-n2ncc3c2CC(C)(C)CC3NC(=O)CCc2c(C)noc2C)cc1 (stereo not drawn) | inactive

Structure (SMILES) | Potency
COc1ccc2[nH]c(=S)cc(C)c2c1 | inactive
COc1ccc2ccn(C)c2c1 | inactive
CCOC(=O)N1CCN(C(=O)CN(c2ccc(C)c(C)c2)S(=O)(=O)c2ccccc2)CC1 | inactive
COC(=O)c1[nH]c2cccc(C)c2c1NC(=O)CN1CCCc2ccccc21 | 20.6 µM (active)
CCCCC[C@H]1CN(C2CCCCC2)C(=O)[C@@H]1CC(=O)NCc1ccc(OC)cc1 | 10 µM (active)
CCOc1ccc(S(=O)(=O)NCCC(=O)NCC(C)(C)N2CCOCC2)cc1 | inactive
COc1ccccc1CC(=O)NCCc1c[nH]c2ccccc12 | inactive
COc1ccccc1C(c1nnnn1CC1CCCO1)N1CCN(c2ccccc2)CC1 (stereo not drawn) | inactive
CCCCCc1ccc(-c2ccc(OCC)cc2)nc1 | inactive
CS(=O)(=O)N1CCN(C(=O)Cc2ccccc2)CC1 | inactive
COC1C[C@@H](O[C@@H]2C(C)C(=O)OC(C)C(C)C(O)C(C)C(=O)[C@@]3(CO3)CC(C)C(OC3OC(C)CC(N(C)C)C3O)C2C)OC(C)[C@@H]1O (stereo partly drawn) | inactive
O=C(Nc1cccc(Cc2ccccc2)c1)Nc1ccc2nc([C@@H]3O[C@H](CO)[C@@H](O)[C@H](O)[C@H]3O)[nH]c2c1 | inactive
CCCn1nc(C(=O)NNC(=O)CCOc2ccccc2OCC)c2ccccc2c1=O | inactive
Cc1cnc(NC(=O)CSc2nnc(-c3ccccc3)n2Cc2ccccc2)s1 | inactive
Cc1ccc(-c2nc3ccccc3[nH]c2=O)cc1 | inactive
O=C(NCC1CCN(Cc2ccccc2Cl)CC1)Nc1cccc(Cl)c1 | 18.4 µM (active)
COc1cccc(CNC(=O)Cn2ncn3c(cc4ccccc43)c2=O)c1 | inactive
O=C1CC(Sc2ncn[nH]2)C(=O)N1c1ccccc1 (stereo not drawn) | 11.6 µM (active)
Cc1ccc(-n2c(SCC(=O)Nc3cccc(F)c3)nc3c(oc4ccccc43)c2=O)cc1C | inactive
NC(=O)c1oc2ccccc2c1NC(=O)CS(=O)(=O)c1ccccc1 | inactive
CSc1nsc(SC)c1NC(=O)OC1CCCCC1 | inactive
CCOC(=O)C(CCOc1cccc(CC)c1)C(=O)OCC | inactive
Cc1ccc(-c2cc(C(=O)Oc3ccccc3Cl)no2)cc1C | inactive
CCN(CC(=O)Nc1ccc(S(=O)(=O)N2CCCC2)cc1)CC(=O)Nc1cccc(OC)c1 | inactive
Cc1cc(C)cc(NC(=O)C2CCCN(S(=O)(=O)c3ccc4[nH]c(=O)ccc4c3)C2)c1 (stereo not drawn) | inactive
Cc1sc2nc(CSCC(=O)Nc3c(Cl)cccc3Cl)[nH]c(=O)c2c1C | 9.2 µM (active)

Structure (SMILES) | Potency
CC(C)[C@H](NC(=O)N1c2ccccc2NC(=O)[C@@H]1C(C)C)C(=O)N[C@H](C(=O)O)c1ccccc1 | inactive
Cc1ccc2nc(COc3cccc(NC(=O)c4cccc(Cl)c4)c3)cc(=O)n2c1 | inactive
O=C(Nc1cc(S(=O)(=O)Nc2ccc(Cl)cc2)ccc1O)c1ccc(F)cc1F | 13 µM (active)
O=C(CSc1ccc(-c2ccccn2)nn1)Nc1ccccc1 | 18.4 µM (active)
Cc1noc(C)c1S(=O)(=O)N(C)C[C@H]1Oc2ccc(NC(=O)C3CCCCC3)cc2C(=O)N([C@H](C)CO)C[C@@H]1C | inactive
COc1ccc(NC(=O)Cn2cc(C(=O)c3ccncc3)c(=O)c3cc(C)ccc32)cc1Cl | inactive
CCOC(=O)C1(Cc2ccccc2C)CCCN(S(C)(=O)=O)C1 (stereo not drawn) | inactive
Cc1cc(NS(=O)(=O)c2ccc3oc(=O)c4ncn(C)c4c3c2)ccc1Br | inactive
CC1CCc2sc(C(=O)NCC(c3ccco3)N3CCCCC3)cc2C1 (stereo not drawn) | 10.3 µM (active)
CCc1n[nH]c(=S)n1/N=C/c1c[nH]c2ccc(Br)cc12 | 18.4 µM (active)
CCOC(=O)C1(C)CCCN(C(=O)c2ccc(N(C)C)cc2)C1 (stereo not drawn) | inactive
CCOc1ccc(NC(=O)CC2C(=O)N(c3ccccc3)C(=O)N2CCOC)cc1 (stereo not drawn) | inactive
CN1C(C(=O)NCC2CC2)CC2Cn3c(nc4ccccc43)C21 (stereo not drawn) | inactive
C=CCOc1c(CNn2cn[nH]c2=S)cccc1OC | inactive
Cc1nc(-c2ccc([N+](=O)[O-])cc2)c(-c2ccccc2)o1 | inactive
O=C(COC(=O)Cn1[nH]c(=O)c2ccccc2c1=O)Nc1ncc(Cl)cc1Cl | inactive
CC(C)CN(C(=O)c1cccc(S(=O)(=O)N2CCCCC2)c1)C1CCS(=O)(=O)C1 (stereo not drawn) | inactive
Cc1c(Cl)cccc1NC(=O)C1CCCN(c2ncnc3onc(C)c23)C1 (stereo not drawn) | 6.51 µM (active)
CC(=O)Oc1ccc(N(C(C)=O)S(=O)(=O)c2ccc3ccccc3c2)cc1Br | inactive
CCOC(=O)CSc1nc2ccc(C)cc2[nH]1 | inactive
O=C(CCN1CCCCC1)Nc1ccc(F)c(F)c1 | inactive
CCOc1ccc2[nH]c(=O)c(CN(CCCO)C(C)=O)cc2c1 | inactive
Cc1cc(NC(=O)COC(=O)/C=C/c2ccc(C)o2)no1 | inactive
NC(=O)CCN1CCN(S(=O)(=O)/C=C/c2ccccc2)CC1 | inactive
CNC(=O)c1nnc(Cc2ccc(Cl)cc2)o1 | inactive
CCOCCOC(=O)C1=C(C)N(C)C(=O)NC1c1ccccc1F (stereo not drawn) | inactive

Structure (SMILES) | Potency
CCN(CC)c1ccc(NC(=O)CN2C(=O)c3cccnc3Oc3ccc(Cl)cc32)c(C)c1 | 13 µM (active)
COc1ccc(C(=O)NC2CC2)cc1OC1CCN(C/C=C/c2ccccc2)CC1 | 23.1 µM (active)
Cc1cc(NC(=O)Nc2ccccc2)n(-c2ccccc2)n1 | inactive
Cc1cc(C)cc(N(CC(=O)NC2CCCC2)C(=O)CCC(=O)Nc2nccs2)c1 | inactive
COCCCNC(=O)Cn1cc(/C=C(\C#N)C(=O)N2CCN(c3ccccc3)CC2)c2ccccc21 | inactive
COc1cc(C(=O)Nc2ncccc2C)ccc1OCC(=O)N1CCOCC1 | inactive
CC(C)NC(=O)N1CC[C@@]2(CCCN(C(=O)c3cccc(F)c3)C2)C1 | inactive
CNC(=O)n1ccc(C(=O)N2CCCCC2)n1 | inactive
Cc1ccccc1NC(=O)Nc1ccccc1N1CCCCC1 | 23.1 µM (active)
COc1ccc(-c2cc(C(=O)NC(C(=O)O)C(C)C)c(C)o2)cc1OC (stereo not drawn) | inactive
Cc1ccc(OCC(=O)Nc2ccc(OCc3cc(=O)n4c(C)csc4n3)cc2)cc1C | inactive
Cc1ccccc1S(=O)(=O)NC(=O)C1(C)CCN1C(=O)Cc1ccc(Cl)cc1Cl (stereo not drawn) | inactive
Cc1nc(C(F)(F)F)ccc1C(=O)N1CCC1(C)C(=O)NS(=O)(=O)c1ccc(F)cc1F (stereo not drawn) | inactive
Cc1ccc(/C=C/C(=O)OCC(=O)NCc2ccc(Cl)cc2)o1 | inactive
CCOc1ccc(Nc2nc(Cc3nnc(SCC(=O)NC4CCCC4)n3C)cs2)cc1 | inactive
CN1CCC(N(C)S(=O)(=O)c2ccc(NC(=O)c3cccc(C#N)c3)cc2)CC1 | inactive
CN(C)C(=O)CCc1ccc2c3c([nH]c2c1)[C@]1(C)[C@@H](C(=O)N2CCCCC2)C[C@H](CC(=O)NCCC2=CCCCC2)C(=O)N1CC3 | 16.4 µM (active)
O=C(NC(c1ccccc1)c1ccccc1)N1CCN(CCO)CC1 | inactive
O=C(COc1ccccc1Cl)Nn1cnnc1 | inactive
CSc1ccc(NC(=O)Cn2nnnc2-c2ccccc2F)cc1 | inactive
COC(=O)Cn1c(O)c(N=NC(=O)OC)c2ccccc21 | inactive
COc1ccc(/C=C2/S/C(=N/N=C3\CC4CCC3(C)C4(C)C)NC2=O)cc1 (stereo not drawn) | inactive
COC(=O)c1ccccc1SC1CC(=O)N(c2cccc(C)c2)C1=O (stereo not drawn) | 8.2 µM (active)
COc1ccccc1C(=O)NC(CCSC)C(=O)N1CCN(C(C)=O)CC1 (stereo not drawn) | inactive
Cc1ccc(NC(=O)CN2c3ccccc3S(=O)(=O)c3ccccc32)cc1F | 18.4 µM (active)

Source: PubChem BioAssay AID686978 (National Center for Advancing Translational Sciences (NCATS), 2013)
